Assay outcomes deposited in PubChem BioAssay by The Scripps Research Institute Molecular Screening Center.
FBW7 activator – human FBW7 E3 ligase activation, primary screen. 650,000 compounds, 0.13% hits. AID 1259310. AlphaScreen FBW7–phospho-cyclin E peptide binding, activator screen. normalized activity (activation), % at 26.1 µM. Q969H0; in the data active = normalized activity above about 1.9%;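 note: purified mutant Fbw7 with reduced substrate affinity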
GPR151 ag – activators of human GPR151. PathHunter beta-arrestin GPR151 cells, luminescence. 650,000 compounds, 1% hits. Q8TDV0. activation, % at 11.2 µM. AID 1508602; in the data active = activation above about 4.9%;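 note: 0% = median of compound wells and 100% = cells with positive control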
TEAD-YAP inh – TEAD-YAP interaction inhibition; HEK-TIYL cells, TEAD-Gal4/YAP UAS-luciferase luminescence; inhibition, % at 9.12 µM; 640,000 compounds, 1.4% hits; in the data active = inhibition above about 32%;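 note: 0% = median of test compound wells and 100% = reference inhibitor wells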
MITF primary – human MITF inhibition, primary screen. 650,000 compounds, 0.91% hits. O75030. inhibition, % at 2.6 µM. AlphaScreen MITF homodimerization, bead proximity signal. AID 1259374; in the data active = inhibition above about 50%;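 note: 0% = vehicle wells with protein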
Target sequence (O75030 whole entry, looked up): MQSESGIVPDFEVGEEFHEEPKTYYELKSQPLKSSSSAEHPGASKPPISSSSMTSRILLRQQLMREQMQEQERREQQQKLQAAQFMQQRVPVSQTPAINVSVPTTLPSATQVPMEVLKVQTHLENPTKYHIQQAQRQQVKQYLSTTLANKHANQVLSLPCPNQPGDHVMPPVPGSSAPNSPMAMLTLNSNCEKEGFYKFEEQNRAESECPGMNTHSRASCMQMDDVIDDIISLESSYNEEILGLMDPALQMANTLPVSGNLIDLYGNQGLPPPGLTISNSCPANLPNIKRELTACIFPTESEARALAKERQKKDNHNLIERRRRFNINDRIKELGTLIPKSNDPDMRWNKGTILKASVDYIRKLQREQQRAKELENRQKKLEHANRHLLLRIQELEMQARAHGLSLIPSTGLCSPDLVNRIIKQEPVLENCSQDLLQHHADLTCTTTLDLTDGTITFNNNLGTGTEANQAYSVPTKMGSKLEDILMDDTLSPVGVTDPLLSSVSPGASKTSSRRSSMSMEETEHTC
Active calls of the source: *; · = no result given. Most compounds without a hit are left out; they make up all but 3.5% or so of the library.

SMILES | FBW7 activator | GPR151 ag | TEAD-YAP inh | MITF primary
COc1cc2c(c(OC)c1OC)-c1c(cc3c(c1OC)OCO3)CC(C)C(C)C2 (stereo unspecified) | -0.1 | -0.2 | -3.0 | -2.1
COc1ccc(NC(=O)CCN2C(=O)c3ccccc3S2(=O)=O)cc1 | -0.2 | -1.2 | -7.0 | 4.4
Cc1nc2c(nnn2Cc2ccccc2)c(=O)n1C | -0.1 | -1.4 | 5.6 | 8.8
COc1cc(NC(=O)NC(C)C)c2ncccc2c1 | 0.3 | -1.7 | 21.1 | 8.4
CCS(=O)(=O)N1CCc2ccc(NS(=O)(=O)C(C)C)cc2C1 | -0.1 | -1.1 | -2.2 | -4.1
Nc1nonc1-c1noc(-c2ccccc2F)n1 | 0.1 | -1.5 | -41.1 | 2.9
N#C/C(=C\c1ccc(-c2cccc([N+](=O)[O-])c2)o1)C(N)=O | -0.3 | 1.0 | 8.4 | 6.7
Cc1ncn(-c2ccc(Nc3ncc4cccc(N5CCOCC5)c4n3)cc2)n1 | -0.3 | 0.2 | 48.5* | 0.6
CCOc1ccc2c(-c3cc4ccccc4oc3=O)cc(=O)oc2c1 | 0.1 | 1.8 | -1.1 | 0.8
O=C(Cc1cccs1)N1CCC[C@H](Cn2nc(-c3cccs3)ccc2=O)C1 | 0.0 | 0.2 | 5.3 | 8.5
CN(C)CCNC(=O)c1ccc(S(=O)(=O)c2ccc(Br)cc2)c([N+](=O)[O-])c1 | -0.1 | -1.1 | 54.9* | 1.6
Nc1nc(C2CC2)c(Sc2sc(N)nc2C2CC2)s1 | -0.2 | 0.5 | 34.8* | 7.0
O=C(/C=C/c1ccco1)NC(=S)Nc1nc(-c2cccc([N+](=O)[O-])c2)cs1 | 0.1 | 1.1 | -1.8 | 15.6
Cc1c(Cl)cccc1NC(=O)c1cc2nc(-c3ccc(Cl)cc3)cc(C(F)(F)F)n2n1 | 0.0 | -0.7 | 4.8 | 6.6
COc1ccc(-c2noc(N3CCC(C(=O)O)CC3)n2)cc1 | -0.2 | 1.5 | -1.9 | -2.2
OC(COc1ccc(Cl)cc1)CN1C2=NCCN2c2ccccc21 (stereo unspecified) | 0.5 | -0.7 | 40.0* | 11.0
Cn1ncc(-c2ccnc(Nc3ccc(N4CCOCC4)cc3)c2)c1N | -0.5 | 0.3 | 34.9* | -0.3
CCOC(=O)c1c(NC(=O)c2cc(-c3cccs3)on2)sc(C)c1C | 2.8* | 1.4 | -1.6 | -8.2
CCOc1ccc(NC(=O)CC2S/C(=N\N=C3/C=C(C)CC(C)(C)C3)NC2=O)cc1 (stereo unspecified) | 0.0 | 2.3 | 7.2 | 14.7
O=C(Nc1cccc(O)c1)c1ccc(Oc2ccccc2)cc1 | 0.0 | -0.3 | 92.9* | -0.9
N#Cc1c(N)n(C2CCCC2)c2nc3ccccc3nc12 | -0.2 | 1.0 | -4.7 | -3.1
CC(=O)NC(c1cccs1)c1cc([N+](=O)[O-])c2cccnc2c1O (stereo unspecified) | -0.4 | -0.2 | -13.5 | 78.8*
O=C(Nc1ccc(Oc2ccccc2)cc1)c1ccc2nc(-c3csc4ccccc34)sc2c1 | 0.3 | 3.5 | -18.1 | 3.4
COCCNc1ccnc2c(-c3ccccc3Cl)cnn12 | 0.0 | 0.5 | 57.9* | 0.1
CC(=O)Nc1ccc(S(=O)(=O)N2CCN=C2SCc2ccc(Br)cc2)cc1 | -0.1 | 0.8 | 4.8 | -5.1
SMILES | FBW7 activator | GPR151 ag | TEAD-YAP inh | MITF primary
O=C1N[C@@H](CO)C(=O)N2CCN(C(=O)OCc3ccccc3)C[C@H]12 | 0.1 | 0.0 | 0.9 | 0.2
CCn1c(=O)n(CC)c2cc(NC(=O)c3ccc([N+](=O)[O-])cc3)c(Br)cc21 | -0.1 | 0.8 | 1.2 | -6.5
CCC(=O)Nc1ccc2oc(-c3cccc(I)c3)nc2c1 | -0.1 | -3.2 | -18.3 | 6.3
CCN(C(=O)CSc1nc2ccsc2c(=O)n1Cc1ccc(C)cc1)c1cccc(C)c1 | -0.2 | 0.4 | 14.9 | -5.8
CCOc1ccc(N2C(=O)CC(SCCC(=O)Nc3ccc(Cl)cc3)C2=O)cc1 (stereo unspecified) | 0.1 | 0.2 | 6.7 | 7.2
O=C(O)c1ccc(C(=O)Nc2ccccc2S(=O)(=O)Nc2nccs2)cc1 | 3.7* | -0.8 | -3.9 | 9.3
CCOC(=O)C1CCCN(S(=O)(=O)c2ccc(F)c(C(=O)Nc3ccc(F)c(F)c3)c2)C1 (stereo unspecified) | 0.0 | 2.8 | -4.9 | 5.7
COc1ccc(C(NC(C)=O)c2c(OC(C)=O)ccc3ccccc23)cc1 (stereo unspecified) | 0.8 | -0.4 | 62.4* | 15.4
COc1cc(CN2CCC3(CC2)CC3C(=O)Nc2cc(C)cc(C)c2)cc2c1OCO2 (stereo unspecified) | -0.1 | 1.1 | -9.4 | 7.4
O=C(O)CCCC(=O)Nc1ccc(OC(F)(F)F)cc1 | 0.1 | -0.4 | 0.5 | 6.0
COc1ccc2nc(-c3ccc(NS(=O)(=O)c4cc(C)ccc4C)cc3)cn2n1 | -0.2 | 3.1 | -17.9 | -7.2
CCOC(=O)CN1CCN(c2ccc(Br)cn2)CC1 | 0.2 | -0.5 | 44.5* | -8.0
COc1cccc(/C=C2\NC(=S)NC2=O)c1O | 0.0 | -1.1 | 76.0* | 10.9
Cc1ccc2nc(-c3ccc(OC(=O)c4ccc(Br)o4)cc3)sc2c1 | 0.1 | 0.9 | 65.0* | 8.3
CCC1CCCCN1C(=O)c1cccc(OC)c1 (stereo unspecified) | 0.1 | 0.6 | -1.9 | 6.8
O=C(C1CCN(Cc2nc3ccccc3[nH]2)CC1)N1CCN(C2CCCCC2)CC1 | -0.1 | 0.1 | -5.4 | 9.3
C/C(CC(=O)Nc1ccc(C)cc1)=N\NC(=O)c1cccc(O)c1 | 0.3 | -2.9 | 35.1* | 9.4
Cc1ccc(C)c(S(=O)(=O)Nc2ccc3scnc3c2)c1 | 0.0 | 1.0 | 39.5* | 14.3
O=C(c1ccccc1)c1ccc2c3c(cccc13)C(=O)N(c1cccc(C(F)(F)F)c1)C2=O | 0.1 | 0.2 | 6.9 | 17.2
O=C(N/N=C/c1ccc(F)cc1)C(=O)Nc1ccc(Cl)c(Cl)c1 | 0.8 | 1.7 | -1.3 | 3.8
Cc1ccc(/C=C/c2ccncc2)cc1 | 0.0 | -5.9 | 51.2* | -5.0
COCCOC(=O)c1[nH]c2c(c1C)C(=O)CC(c1ccccc1)C2 (stereo unspecified) | 0.0 | 0.3 | 49.0* | 3.3
COc1cc(Nc2cc(N3CCc4ccccc4C3)nc(N)n2)cc(OC)c1OC | -0.2 | 2.8 | 37.0* | 4.8
Cc1nc2ccc(-c3cnn(-c4cccc(N5CCOCC5)c4)c3)cc2c(=O)n1C | -0.3 | 0.1 | 87.1* | 7.5
CC(=O)c1c(C)[nH]c(C(=O)OCC(=O)Nc2cccc(S(=O)(=O)N3CCCC3)c2)c1C | -0.1 | 0.1 | 32.8* | 5.9
Clc1ccc(Nc2nc3nonc3nc2Nc2ccc(Cl)cc2)cc1 | -0.3 | 2.4 | 92.2* | 12.7
O=C(Nc1nc(CN2CCc3ccccc3C2)cs1)c1ccc(F)cc1 | -0.2 | 1.0 | 32.0* | 1.6
CC(=O)N(/C=C1/Sc2ccccc2C1=O)c1ccc(C)cc1 | -0.1 | -3.2 | 59.3* | 12.0
O=[N+]([O-])c1cc(CN2CCN(c3cccc(C(F)(F)F)c3)CC2)c(O)c2ncccc12 | 0.0 | -0.6 | 20.3 | 18.6
